From ChEMBL document CHEMBL3988442, “University of Dundee, Small-Polar-MMV Screening Library” (2021) come the findings set out here.

The structures appear in SMILES notation.

The target of the experiment is Sialic acid-binding Ig-like lectin 9 (Homo sapiens) (UniProt Q9Y336). In words: Hs-Siglec9 ALPHAscreen SOP 20170721. Also noted: scale not given: direction of the effect not stated beside the values. Conditions: 10 µM. (In general: Bead proximity is the source of the signal in Alpha formats.)
Chain of Sialic acid-binding Ig-like lectin 9 (Homo sapiens) (Q9Y336 whole entry): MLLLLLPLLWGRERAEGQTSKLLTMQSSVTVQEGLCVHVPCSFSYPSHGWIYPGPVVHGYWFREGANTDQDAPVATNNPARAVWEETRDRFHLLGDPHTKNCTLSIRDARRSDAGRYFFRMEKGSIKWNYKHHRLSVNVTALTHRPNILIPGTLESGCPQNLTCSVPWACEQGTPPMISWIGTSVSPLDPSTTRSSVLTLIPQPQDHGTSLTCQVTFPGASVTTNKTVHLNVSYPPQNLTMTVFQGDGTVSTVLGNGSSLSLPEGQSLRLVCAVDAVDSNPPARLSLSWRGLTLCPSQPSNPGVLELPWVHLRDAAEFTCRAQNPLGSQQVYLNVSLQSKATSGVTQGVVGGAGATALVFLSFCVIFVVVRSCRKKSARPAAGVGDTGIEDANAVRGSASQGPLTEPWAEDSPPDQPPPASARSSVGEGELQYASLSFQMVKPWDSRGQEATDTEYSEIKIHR
For the molecule `Cc1nc(C2CCCN2CC(=O)N(Cc2ccsc2)C2CC2)no1` (centres undefined), the Percent Effect is 2.75%.

Consider `CC(C)S(=O)(=O)N1CCC(c2cc3n(n2)[C@@H](C(F)(F)F)C[C@@H](C)N3)C1` (some centres undefined), for which the Percent Effect was 0.653%.

For the molecule `O=C(CSCC1CC1)N1CCCC(c2nccn2Cc2ccncc2)C1` (centres undefined), the Percent Effect was found to be 10.9%.

For `CC(=O)N1CCCN(c2nccc(-c3cn(C)nc3C)n2)CC1`, the Percent Effect was 25.5%.

As to `COc1ccc(C2CCCN2S(=O)(=O)N(C)CC(C)C)cc1` (centres undefined), the Percent Effect was -0.345%.

Take `Cc1cccc2[nH]c(C3CCN(C(=O)c4ccnn4C)CC3)nc12`: the Percent Effect stood at 3.85%.

Regarding `Cc1nc(CN2CCc3nn(C(C)C)c(=O)cc3C2)oc1C`, the Percent Effect is 5.18%.

Consider `COc1cc(CNC(=O)NCc2c(C)cc(C)[nH]c2=O)ccc1C`, for which the Percent Effect was 4.36%.

For `Fc1cccc(-c2nc(CN3CCOC(Cn4cccn4)C3)co2)c1` (centres undefined), the Percent Effect came out at 3.19%.

For the molecule `O=C([C@@H]1CC[C@@H]2[C@@H](CCN2Cc2ccoc2)O1)N1CCCC1`, the Percent Effect amounted to 27.1%.

Regarding `Cn1cccc1C(=O)N1CCC2(CC1)CN(c1ccccn1)CCO2`, the Percent Effect was found to be 10.6%.

As to `CCc1ccc(NS(=O)(=O)CC2=NC(=O)n3cccc3C2=O)cc1`, the Percent Effect is 5.52%.

As to `CC(=O)c1ccc(OCC(=O)NC(C)CCc2ccco2)cc1` (centres undefined), the Percent Effect was -3.5%.

With `CN(C)CC(=O)N1CCCC2(CCC(=O)N(CCc3c[nH]cn3)C2)C1` (centres undefined), the Percent Effect was 10.6%.

For `N#Cc1cccc(S(=O)(=O)N2CCCCC2CCN2CCCC2=O)c1` (centres undefined), the Percent Effect turned out to be 9.03%.

Turning to `O=C(NCC(O)c1ccc(F)c(F)c1)c1cccnc1O` (centres undefined), the Percent Effect was 2.28%.

On to `Cc1cccc(CN2C(=O)CC[C@@H]3[C@H]2CCN3Cc2ccc(C)s2)n1`, for which the Percent Effect was 2.33%.

Take `CC(=O)N1CC[C@H]2OCC[C@@]2(C(=O)NCc2ccco2)C1`: the Percent Effect stood at 12.6%.

As to `CSC(C)(C)CNC(=O)NC1CCN(C)CC1`, the Percent Effect was 7.43%.

As to `CN(Cc1ncc(-c2ccccc2)o1)CC1CCCN1c1cccnn1` (centres undefined), the Percent Effect came out at 2.54%.

For the molecule `Cc1noc([C@H]2C[C@@H]3CCN(CC4CC4)C[C@H]3O2)n1`, the Percent Effect was found to be 0.715%.

For the molecule `O=C(O)c1cc2c(nc1O)CC(c1cccc(Cl)c1)CC2=O` (centres undefined), the Percent Effect was determined as 2.46%.

For `COCCCC(=O)NS(=O)(=O)c1ccc2c(c1)OCCCO2`, the Percent Effect came to 9.85%.

With `Cc1nn(C)c(Cl)c1CNCc1cccnc1N1CCOCC1`, the Percent Effect was -3.82%.

As to `CN(Cc1ccc(F)cc1)CC1(O)CCCN(CC(C)(C)C)C1=O` (centres undefined), the Percent Effect was -2.57%.

`CN(CC(=O)N1CCC(Oc2ccccc2)CC1)c1cnccn1`: the Percent Effect came out at 7.97%.

As for `CC(=O)N1CCn2c(COCc3csc(C)n3)cnc2C1C` (centres undefined), the Percent Effect worked out at 4.19%.

As to `Cc1cc(C)c(CNC(=O)N2CCCC2C(N)=O)c(=O)[nH]1` (centres undefined), the Percent Effect was determined as 3.83%.

Consider `Cc1ccc(N2CCCC(NCC(=O)NCC3CC3)C2)nn1` (centres undefined), for which the Percent Effect stood at 2.61%.

Turning to `O=C1CC(c2ccc(F)c(F)c2)c2snc(C(=O)O)c2N1` (centres undefined), the Percent Effect worked out at 3.7%.

Turning to `Cc1nc(-c2ccccc2)sc1C(=O)NCCNc1ncccn1`, the Percent Effect was -0.445%.

Take `CNS(=O)(=O)c1cccc(CNC(=O)c2c(C)nn(C)c2C)c1`: the Percent Effect is -3.8%.

Consider `Clc1ccc(CN2CCCC(Cn3cncn3)C2)c2ncccc12` (centres undefined), for which the Percent Effect worked out at 1.38%.

`CCN(CC)Cc1cn2c(n1)CN(C(=O)c1cnccn1)CC2`: the Percent Effect was -1.54%.

`CN(C)C(=O)[C@H]1C[C@@H]2CN(S(=O)(=O)Cc3ccccc3)C[C@H]1O2`: the Percent Effect was -3.98%.

On to `CCc1nc(C2CCCN(C(=O)c3cccc4cn[nH]c34)C2)no1` (centres undefined), for which the Percent Effect was determined as 7.35%.

As for `CC(C(=O)NCCOc1ccc2c(c1)OCO2)n1cncn1` (centres undefined), the Percent Effect is -3.69%.

In the case of `CC(C)OCCCNC(=O)CN1CCC(N2CCN(C)C2=O)CC1`, the Percent Effect is 10.6%.

On to `CN(C)c1nc2c(c(=O)[nH]1)CCN(C(=O)c1cccc3nccnc13)C2`, for which the Percent Effect amounted to 4.82%.
